Inconclusive results are not listed. Activity calls are given as the source filed them. The call rests on the fitted dose curve; in most records, active means well fitted cell-killing curve with a large enough effect; inconclusive means small, poorly fitted or top-dose-only effect, or effect the other way; inactive means no such curve, though single readings can be large or run the other way.
Potency means the concentration at half of the fitted maximal effect.

This assay is described as follows: Quantitative High-Throughput drug screen in 47 multiple myeloma cell lines against the NCATS MIPE library collection: JJN3_DSMZ cell viability assay (AID 1918966; further: nearly all actives have a fitted effect of over 50% in size). As to conditions: JJN3 myeloma cells viability, CellTiter-Glo ATP, 48 h; series mostly up to 45.8 µM. The text has this: PI: Beverly A. Mock Ph.D.
Laboratory of Cancer Biology and Genetics,
Center for Cancer Research, National Cancer Institute,
National Institute of Health, Bethesda, Maryland
Drug resistance and disease progression are common in multiple myeloma (MM) patients, underscoring the need for new therapeutic combinations. […] We hypothesized that effective combinations would reduce MYC expression and enhance p16 activity. […] These preclinical data identify potentially useful drug combinations for evaluation in drug-resistant MM and reveal potential mechanisms of combined drug sensitivity.
Described herein is the primary MIPE qHTS used to cherrypick compounds. Validated compounds were then further tested for potential synergistic activiy.
[1] Peat TJ, Gaikwad SM, Dubois W, Gyabaah-Kessie N, Zhang S, Gorjifard S, Phyo Z, Andres M, Hughitt VK, Simpson RM, Miller MA, Girvin AT, Taylor A, Williams D, D'Antonio N, Zhang Y, Rajagopalan A, Flietner E, Wilson K, Zhang X, Shinn P, Klumpp-Thomas C, McKnight C, Itkin Z, Chen L, Kazandijian D, Zhang J, Michalowski AM, Simmons JK, Keats J, Thomas CJ, Mock BA. Drug combinations identified by high-throughput screening promote cell cycle transition and upregulate Smad pathways in myeloma. Cancer Lett. 2023 Aug 1;568:216284. doi: 10.1016/j.canlet.2023.216284. Epub 2023 Jun 24. PMID: 37356470; PMCID: PMC10408729.
SEQUENCE No. (e.g., 1, 2, 3, etc.); […] (e.g., Cells, Incubation, Reagent, etc.); VALUE and DESCRIPTION.
1; Cells; 5 uL; white, solid bottom 1536-well Greiner assay plate.
2; Compounds; 23 nL; Kalypsis pin tool (Wako USA) equipped with a 1536-well pin head to transfer to the assay plates.
3; Incubation; 48 hours; 37C incubation.
4; Reagent;5uL; CellTiter Glo (Promega).
5; Detector; 425V; Luminescence; Viewlux PerkinElmer.
NOTES (numbers refer to Sequence numbers above)
1. The cell-based screening methods employed in this study were like those previously published. Briefly, the corresponding myeloma cell lines were screened in 1,536-well plates with 500 cells, 5-uL per well for inhibition of cell viability (assessed by measuring ATP levels with CellTiterGlo).
2. NCATS MIPE 4.0 library of approved and investigational drugs were added using the Kalypsis pin tool. Wells treated with DMSO only for 100% viability and media only wells for 0% viability were used as controls.
3. The assay plates were covered and incubated for 48 hours in a 37C, 5% CO2 incubator with controlled humidity.
4. After 48 hours, CellTilter-GloTM luminescent substrate mix (Promega) reagent was added to the assay plate and plates we incubated for 5 min at room temperature.
5. Signal was measured as median relative luminescence units on a ViewLux (PerkinElmer) multiplate reader.
[1] Heske CM, Davis MI, Baumgart JT, Wilson K, Gormally MV, Chen L, Zhang X, Ceribelli M, Duveau DY, Guha R, Ferrer M, Arnaldez FI, Ji J, Tran HL, Zhang Y, Mendoza A, Helman LJ, Thomas CJ. Matrix Screen Identifies Synergistic Combination of PARP Inhibitors and Nicotinamide Phosphoribosyltransferase (NAMPT) Inhibitors in Ewing Sarcoma. Clin Cancer Res. 2017 Dec 1;23(23):7301-7311. doi: 10.1158/1078-0432.CCR-17-1121. Epub 2017 Sep 12. PMID: 28899971; PMCID: PMC6636827.
Consider `CC1(C)OC2=C(C(=O)c3ccccc3C2=O)[C@H](NCc2ccccc2)[C@H]1O`, for which the Potency is 3.72 µM (active).
The result for `CC(C)c1ccc(Cn2ccc3c4c(N)nc(NC5CC5)nc4ccc32)cc1` reads 8.33 µM (active); that for `CN1CCN(c2ccc3nc(-c4c(N)c5c(F)cccc5[nH]c4=O)[nH]c3c2)CC1`, 20.9 µM (active).
The result for `COc1ccc2c(c1)CC[C@@H](CN(C)CC(=O)O)[C@H]2c1ccccc1` reads 10.5 µM (active).
The result for `COc1cc(-c2nn(C3CCC(N4CCN(C(C)=O)CC4)CC3)c3ncnc(N)c23)ccc1NC(=O)c1cc2ccccc2n1C` (stereo not given) reads 7.43 µM (active).
In the case of `Nc1ccc(C(=O)c2cc3c(ccc4ccccc43)[nH]2)cc1`, the Potency is 7.43 µM (active).
`CNc1nccc(-c2cccnc2Oc2cc(C(=O)Nc3cccc(C(F)(F)F)c3)ccc2C)n1`: the Potency was 18.7 µM (active).
Turning to `Cn1cc(-c2[nH]c3cc(NC(=O)[C@H](N)C4CCCCC4)cc4c3c2C=NNC4=O)cn1`, the Potency was 0.662 µM (active).
The result for `Cc1ccc(-c2ncn(-c3ccc(Nc4nccc(-c5cccc(N6CCOCC6)c5)n4)cc3)n2)cn1` reads 0.235 µM (active); that for `Cc1nc(N)ncc1-c1nc(N2CCOCC2)c2sc(C(C)(C)O)cc2n1`, 5.26 µM (active); that for `COc1cc2ncnc(Nc3ccc(F)c(Cl)c3)c2cc1NC(=O)C=CCN1CCCCC1`, 20.9 µM (active).
As for `CC=C1NC(=O)[C@H]2CSSCCC=C[C@H](CC(=O)N[C@H](C(C)C)C(=O)N2)OC(=O)[C@H](C(C)C)NC1=O`, the Potency was 0.0418 µM (active).
In the case of `CC(C)(C)OC(=O)Nc1ccc(-c2cc(C(=O)NCCCCCCC(=O)NO)no2)cc1` it was 2.35 µM (active); in that of `NC(=O)Nc1cc(-c2cccc(F)c2)sc1C(=O)N[C@H]1CCCNC1`, 1.32 µM (active).
The result for `CCC[C@H](NC(=O)C(C#N)=Cc1cccc(Br)n1)c1ccccc1` reads 2.09 µM (active); that for `CNC(=O)c1ccc(N2C(=S)N(c3cnc(C#N)c(C(F)(F)F)c3)C(=O)C23CCC3)cc1F`, 3.32 µM (active).
In the case of `CNC(=O)c1nn(C)c2c1C(C)(C)Cc1cnc(Nc3ccc(N4CCN(C)CC4)cc3)nc1-2`, the Potency was 4.69 µM (active).
In the case of `CCCCN1CCC(CNC(=O)c2c3n(c4ccccc24)CCCO3)CC1` it was 2.09 µM (active); in that of `CC(=O)OCC(=O)[C@@]1(O)[C@H](C)C[C@H]2[C@@H]3C=C(C)C4=Cc5c(cnn5-c5ccccc5)C[C@]4(C)[C@@H]3[C@@H](O)C[C@@]21C`, 9.35 µM (active).
In the case of `O=C(Nc1ncc(-c2cc(C(F)F)nn2-c2c(Cl)cccc2Cl)s1)C1CC1` it was 1.32 µM (active); in that of `COc1cc(C(C)C)c2c(c1)S(=O)(=O)N(COc1cc(=O)n3cccc(OCCN4CCCCC4)c3n1)C2=O`, 5.26 µM (active).
The result for `CC(C)c1nn(-c2c(Cl)cccc2Cl)c2nc(Cc3ccc(OCCO)cc3)[nH]c(=O)c12` reads 0.0833 µM (active); that for `Cc1ccc(C(N)=O)cc1Nc1nccc(-c2cn(C(C)C)c3cnccc23)n1`, 4.69 µM (active).
With `COc1cc2c(cc1-c1c(C)noc1C)ncc1[nH]c(=O)n([C@H](C)c3ccccn3)c12`, the Potency was 6.62 µM (active).
For the molecule `CC(C)c1cc(-c2n[nH]c(=O)n2-c2ccc3c(ccn3C)c2)c(O)cc1O`, the Potency was 0.0418 µM (active).
Consider `C#Cc1cccc(Nc2ncnc3cc(OC)c(OCCCCCCC(=O)NO)cc23)c1`, for which the Potency is 0.132 µM (active).
The result for `CCCn1c(=O)c2[nH]c(-c3cnn(Cc4cccc(C(F)(F)F)c4)c3)nc2n(CC)c1=O` reads 5.9 µM (active); that for `COC(=O)[C@]12CCC(C)(C)C[C@@H]1[C@@H]1C(=O)C=C3[C@@]4(C)C=C(C#N)C(=O)C(C)(C)[C@@H]4CC[C@@]3(C)[C@]1(C)CC2`, 0.526 µM (active).
As for `CCC1=C[C@@H]2CN(C1)Cc1c([nH]c3ccccc13)[C@@](C(=O)OC)(c1cc3c(cc1OC)N(C)[C@@H]1[C@@](O)(C(=O)OC)[C@H](OC(C)=O)[C@]4(CC)C=CCN5CC[C@]31[C@@H]54)C2`, the Potency is 7.43 µM (active).
In the case of `CC[C@@]1(O)C(=O)OCc2c1cc1n(c2=O)Cc2cc3cc(O)ccc3nc2-1` it was 1.87 µM (active); in that of `NC(=O)c1c(OCc2c(F)cc(Br)cc2F)nsc1NC(=O)NCCCCN1CCCC1`, 20.9 µM (active).
The result for `C[C@@H]1CN(CC(=O)Nc2ccc3c(c2)Cc2cccc(-c4cc(=O)cc(N5CCOCC5)o4)c2S3)C[C@H](C)O1` reads 13.2 µM (active); that for `C=CC(=O)Nc1cc2c(Nc3ccc(F)c(Cl)c3)ncnc2cc1C#CC(C)(C)N1CCN(C)CC1`, 5.26 µM (active).
The result for `O=C(NCCCNc1nc(Nc2cccc(NC(=O)N3CCCC3)c2)ncc1I)c1cccs1` reads 16.6 µM (active); that for `Nc1nccc(Oc2ccc(NC(=O)c3c[nH]cc(-c4ccc(F)cc4)c3=O)cc2F)c1Cl`, 20.9 µM (active); that for `CC(C)c1cnn2c(NCc3ccccc3)cc(N[C@@H](CO)[C@H](O)CO)nc12`, 0.132 µM (active).
Turning to `COc1ccc(F)c(F)c1C(=O)c1cnc(NC2CCN(S(C)(=O)=O)CC2)nc1N`, the Potency was 1.32 µM (active).
In the case of `Cc1cc(CN2CCN(c3c(Br)cnc4nc(-c5ccc(N6CCN(C)CC6)cc5)[nH]c34)CC2)no1` it was 10.5 µM (active); in that of `c1cc(-c2cnn3cc(-c4ccc(OCCN5CCCCC5)cc4)cnc23)ccn1`, 8.33 µM (active); in that of `O=C(CCCCCCNC(=O)c1cnc(N(c2ccccc2)c2ccccc2)nc1)NO`, 4.18 µM (active).

Source of the values: PubChem BioAssay (NCATS).
